High-throughput results (PubChem BioAssay)
Shn3 inh set2 – reduces Shn3 3'UTR luciferase signal in osteoblasts; Clone20 osteoblast Shn3 3'UTR firefly luciferase, 24 h; inhibition, % at 12.5 µM; 360,000 tested, 0.52% active; AID 588674;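 active means mean inhibition of at least 75% with every replicate also reaching 75%; inconclusive means mean inhibition at least 75% but some replicate below; inactive means mean inhibition below 75%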
TRPM1 prom inh – MITF TRPM1 promoter inhibition in SK-MEL-5 cells | SK-MEL-5 TRPM1 promoter luciferase, 24 h | inhibition, % at 12.5 µM | 330,000 tested, 0.83% active;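 active means mean inhibition across replicates of 60% or more, whatever share of single replicates reaches that level; inconclusive means some that reach 60%, reason not given; inactive means mean inhibition across replicates below 60%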
CF NFkB block – inhibitors of cystic fibrosis induced NF-kB; KKLEB NF-kB-GFP reporter, PAF-induced, GFP fluorescence overnight; inhibition, % at 5 µM; AID 588850; 360,000 tested, 0.86% active;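 active means at least 50% inhibition at 5 µM, scaled per plate between neutral and stimulator controls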;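 further: PAF is a Pseudomonas aeruginosa culture filtrate used as stimulus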
Peg3 promoter – Peg3 promoter activity inhibition | inhibition, % at 20 µM | 360,000 tested, 1.7% active | AID 588405 | HeLa PEG-Prom luciferase reporter, luminescence, overnight;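 active means inhibition of at least 50% at 20 µM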
KKLEB cytotox – counter-screen for CF NF-kB inhibitors: cytotoxicity; 360,000 tested, 0.36% active; KKLEB CF airway cells viability, ATPlite luminescence, overnight; hits give low values; cells stimulated with P. aeruginosa culture filtrate; activity change (cytotoxicity), % at 5 µM;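 active means corrected activity change at or below -50% at 5 µM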
HIF-2a block – blocks HIF-2a reporter activity. AID 624352. 360,000 tested, 0.72% active. 786-0 RCC cells HIF-2a reporter, luciferase luminescence, overnight. inhibition, % at 18.8 µM;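 active means inhibition of the luminescence signal of 40% or more relative to plate controls, in a single-dose primary screen at 18.75 µM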
Mdm2 MdmX conf – Mdm2/MdmX (human) interaction inhibition, confirmed; inhibition, % at 8 µM; shares compounds with HIF-2a block; SaOS-2 split-luciferase Mdm2/MdmX complementation, luminescence; 740 tested, 99% active;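 active means mean inhibition of the luminescence signal across two replicates at or above 26 percent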
Target sequence (O15151 whole entry, looked up): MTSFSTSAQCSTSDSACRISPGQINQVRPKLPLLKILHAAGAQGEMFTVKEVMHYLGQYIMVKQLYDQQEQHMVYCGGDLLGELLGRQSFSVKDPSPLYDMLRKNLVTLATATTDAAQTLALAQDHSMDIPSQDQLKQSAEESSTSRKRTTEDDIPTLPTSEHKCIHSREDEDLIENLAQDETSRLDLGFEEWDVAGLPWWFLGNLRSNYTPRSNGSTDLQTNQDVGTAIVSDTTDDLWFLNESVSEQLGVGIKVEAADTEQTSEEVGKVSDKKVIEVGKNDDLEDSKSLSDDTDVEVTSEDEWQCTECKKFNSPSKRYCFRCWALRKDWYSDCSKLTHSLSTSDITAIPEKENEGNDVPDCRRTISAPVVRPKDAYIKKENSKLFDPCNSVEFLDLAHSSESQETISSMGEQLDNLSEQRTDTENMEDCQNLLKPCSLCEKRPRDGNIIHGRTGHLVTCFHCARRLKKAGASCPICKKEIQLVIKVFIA
Target sequence (Q00987 whole entry, looked up): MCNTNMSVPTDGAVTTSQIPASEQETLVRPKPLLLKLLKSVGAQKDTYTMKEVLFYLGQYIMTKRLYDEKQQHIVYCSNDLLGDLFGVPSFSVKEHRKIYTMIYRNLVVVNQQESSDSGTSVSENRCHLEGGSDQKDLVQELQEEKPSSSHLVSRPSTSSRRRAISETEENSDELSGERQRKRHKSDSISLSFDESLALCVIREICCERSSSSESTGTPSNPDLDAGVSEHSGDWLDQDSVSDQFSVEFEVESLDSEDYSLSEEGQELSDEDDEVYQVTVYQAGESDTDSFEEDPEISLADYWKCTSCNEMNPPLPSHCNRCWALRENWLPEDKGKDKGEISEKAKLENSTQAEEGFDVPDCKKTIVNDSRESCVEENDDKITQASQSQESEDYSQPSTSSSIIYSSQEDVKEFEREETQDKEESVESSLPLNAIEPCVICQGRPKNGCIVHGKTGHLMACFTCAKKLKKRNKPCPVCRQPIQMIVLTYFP
HIF-2a inh conf – HIF-2a inhibition, single concentration confirmation; shares compounds with HIF-2a block; 786-0 RCC cells, HIF-2a luciferase reporter luminescence, overnight; inhibition, % at 18.8 µM; 1,800 tested, 56% active;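 active means mean inhibition across four replicates of at least 40 percent at the single tested concentration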
HIF-1a counter – counter-screen for HIF-2a inhibitors: HIF-1a inhibition in MiaPaCa-2 cells; shares compounds with HIF-2a block; MiaPaCa-2 HIF-1a luciferase reporter, desferoxamine, overnight; inhibition, % at 18.8 µM; 1,800 tested, 72% active;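 active means mean inhibition of the reporter signal across four replicates at the single tested dose of 50% or more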
Each line names hits and unclear results; the compound was inactive in the other large screens (follow-up assays come after a bar, where shown). This is a sample that favours compounds with a hit; in the whole collection about 2.7% have one here.

Cc1cc(F)ccc1-c1cc(C(=O)NCc2ccco2)[nH]n1	none (no result: TRPM1 prom inh)
NC(=O)c1cc([N+](=O)[O-])ccc1NCc1ccc(F)cc1	none (no result: TRPM1 prom inh)
COc1cccc(NC(=O)CCC2CCN(C(=O)C(OC)c3ccccc3)CC2)c1 (stereo unspecified)	none (no result: TRPM1 prom inh)
COC(=O)c1ccc2nc(C3CCCCC3)c(Cc3cccc(Cl)c3)n2c1	none (no result: TRPM1 prom inh)
CCCc1nc([N+](=O)[O-])c(S(=O)(=O)c2ccccc2)n1CC(C)C	Shn3 inh set2 91, CF NFkB block 55, HIF-2a block 45 | HIF-2a inh conf inactive | HIF-1a counter inactive
Cc1ccc(N(CCC#N)C(=O)CCl)cc1C	none | Mdm2 MdmX conf 103
CCSC1=C(C#N)C2(CCCCC2)C(C#N)=C(N)N1	none
C=CCn1c(C)cc(C(=O)Cn2ncc(Cl)c(Cl)c2=O)c1C	TRPM1 prom inh 67.4, CF NFkB block 88.5, Peg3 promoter 101.0, KKLEB cytotox -54.1, HIF-2a block 94.0 | HIF-2a inh conf inactive | HIF-1a counter 105.3
CCC(C)CN1C(=O)CN(S(C)(=O)=O)CC1(C)C(=O)Nc1c(C)cccc1C (stereo unspecified)	none (no result: Shn3 inh set2, TRPM1 prom inh, CF NFkB block, Peg3 promoter, KKLEB cytotox)
CC(=O)Cn1ncc(Br)c(Br)c1=O	Shn3 inh set2 97.2, TRPM1 prom inh 99.3, CF NFkB block 95.5, Peg3 promoter 97.6, KKLEB cytotox -82.8, HIF-2a block 97.0 | HIF-2a inh conf 94.6 | HIF-1a counter 105.0
CC(C)=NOc1cc(NC(=O)CCl)cc([N+](=O)[O-])c1	TRPM1 prom inh 87, CF NFkB block 79, Peg3 promoter 110, KKLEB cytotox -57, HIF-2a block 44 | Mdm2 MdmX conf 103 | HIF-2a inh conf 66 | HIF-1a counter 106
CN(C(=O)c1ccncc1)c1ccccc1	none
COc1ccc(OC)c(NC(=O)Nc2nc(CN(C)C)cs2)c1	none (no result: TRPM1 prom inh)
O=C(CCl)Nc1cc(SCC(O)CO)cc([N+](=O)[O-])c1 (stereo unspecified)	TRPM1 prom inh 89, CF NFkB block 96, Peg3 promoter 106, KKLEB cytotox -93, HIF-2a block 86 | HIF-2a inh conf 88 | HIF-1a counter 107
CCOC(=O)CCc1ccc(NC(=O)/C=C/c2ccc([N+](=O)[O-])o2)cc1	TRPM1 prom inh inconclusive, HIF-2a block 91.3 | HIF-2a inh conf 54.3 | HIF-1a counter 107.0
CC(C)C[C@H]1CNC(=O)C(=O)N1C[C@H]1CCCN1C[C@H](CC(C)C)N1C[C@H](CC(C)C)N(CCc2ccccc2)C(=O)C1=O	none (no result: Shn3 inh set2, TRPM1 prom inh, CF NFkB block, Peg3 promoter, KKLEB cytotox)
O=C(Nc1ccc(O)cc1)c1cc2ccccc2c(=O)s1	none
Cc1ccc(-n2cc(CNCCn3nc(C)cc3C)c(-c3ccc(F)cc3)n2)cc1	none
O=C(OCn1ncc(Cl)c(Cl)c1=O)c1ccccc1Cl	Shn3 inh set2 98.8, TRPM1 prom inh 110.9, CF NFkB block 98.7, Peg3 promoter 101.5, KKLEB cytotox -89.9, HIF-2a block 95.4 | HIF-2a inh conf 98.0 | HIF-1a counter 106.0
O=C1C(=Cc2ccc(Cl)cc2)CCc2ccccc21	none (no result: TRPM1 prom inh)
O=C(OCn1ncc(Cl)c(Cl)c1=O)c1ccc(F)cc1	none (no result: Shn3 inh set2, TRPM1 prom inh, CF NFkB block, Peg3 promoter, KKLEB cytotox, HIF-2a block) | Mdm2 MdmX conf 103.5
Cc1ccccc1C(=O)N1CCN(c2ccc(NC(=O)c3ccc([N+](=O)[O-])o3)cc2)CC1	Shn3 inh set2 99.4, TRPM1 prom inh 80.5, CF NFkB block 64.0, Peg3 promoter 100.9, HIF-2a block 96.0 | HIF-2a inh conf inactive | HIF-1a counter 100.5
CC(=O)C1=CCC(c2cccc3ccccc23)N(S(=O)(=O)c2ccc(C)cc2)C1 (stereo unspecified)	none (no result: TRPM1 prom inh)
O=C(NCc1cccc(C(F)(F)F)c1)c1ccc2sc([C@H]3C[C@H](O)[C@@H](CO)O3)nc2c1	none (no result: TRPM1 prom inh)
CC1CC2(C)Oc3ccccc3CC2C(C)C1CNCCCN(C)C (stereo unspecified)	TRPM1 prom inh 97, Peg3 promoter 107, HIF-2a block 84 | Mdm2 MdmX conf 101 | HIF-2a inh conf inactive | HIF-1a counter 105
CC1(C(=O)NS(=O)(=O)c2cccs2)CCN1C(=O)c1ccccc1 (stereo unspecified)	none (no result: TRPM1 prom inh)
COc1ccc(Cn2c(SCc3ccccc3C)nc3cc(OC)c(OC)cc3c2=N)cc1	Shn3 inh set2 90, TRPM1 prom inh 84, Peg3 promoter 102, HIF-2a block 96 | HIF-2a inh conf inactive | HIF-1a counter 107
CC(C)[C@H](NC(=O)c1ccccc1Cl)C(=O)Nc1nc(-c2ccccn2)cs1	none
COc1ccccc1-c1nc2c(c(SCC(=O)N3CCCCC3)n1)Cc1c(CO)cnc(C)c1O2	none
COc1cc(CN2C[C@@H](CO)O[C@@H](n3cnc4c(NC(C)C)ncnc43)C2)cc(OC)c1OC	none (no result: TRPM1 prom inh)
O=C(N/N=C/c1ccc([N+](=O)[O-])s1)c1cccc(Br)c1	TRPM1 prom inh 82.3 | Mdm2 MdmX conf 63.2
COc1ccccc1-c1n[nH]nc1C1=CC(=O)C[C@H](c2ccc(F)cc2)C1	none (no result: TRPM1 prom inh)
CCN1/C(=C/c2cccc[n+]2C)Sc2ccc(OC)cc21	none
Nc1nc(=O)n(C2CCC(CO)O2)cc1F (stereo unspecified)	none (no result: Shn3 inh set2, TRPM1 prom inh, CF NFkB block, Peg3 promoter, KKLEB cytotox)
CCN(CC)CCNC(=O)c1cc(-c2cccnc2)nc2ccc(S(=O)(=O)N3CCC(C)CC3)cc12	TRPM1 prom inh 88, Peg3 promoter 72, HIF-2a block 64 | Mdm2 MdmX conf 102 | HIF-2a inh conf inactive | HIF-1a counter 100
Cc1ccc(C(=O)N/N=C\c2ccc([N+](=O)[O-])s2)cn1	TRPM1 prom inh 109.4, HIF-2a block 63.4 | HIF-2a inh conf 56.2 | HIF-1a counter 55.9
O=C1[C@@H]2Cc3c([nH]c4ccccc34)C(c3ccccc3)N2C(=O)CN1C1CCN(Cc2ccccc2)CC1 (stereo partly specified)	none
CCc1ccc2c(c1)/C(=C/C(=O)c1cccs1)C(=O)N2	TRPM1 prom inh 70, HIF-2a block 75 | HIF-2a inh conf 61 | HIF-1a counter 103
Cc1noc(C)c1NC(=O)N(C)C[C@@H]1Oc2cc(Br)ccc2S(=O)(=O)N([C@H](C)CO)C[C@@H]1C	none (no result: TRPM1 prom inh)
COc1cccc(CNC(=O)c2cc3c(C)nc4ccccc4c3o2)c1	Shn3 inh set2 inconclusive (no result: TRPM1 prom inh)
CC(C)COC(=O)N1CCCCC1c1cc(C(=O)NC(C)C)no1 (stereo unspecified)	none (no result: TRPM1 prom inh)
COc1ccc(-n2ncc(Cl)c(Cl)c2=O)cc1	Shn3 inh set2 98, CF NFkB block 89, Peg3 promoter 105, KKLEB cytotox -78, HIF-2a block 95 (no result: TRPM1 prom inh) | Mdm2 MdmX conf 102 | HIF-2a inh conf 96 | HIF-1a counter 107
